System: Neuregulin-1 EGF-like domain
Assay: binders of neuregulin-1 EGF-like domain, primary screen, biochemical, small-molecule microarray, 635 nm fluorescence (AID 1081);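 note: binding of the protein to compounds printed on small-molecule microarray slides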
Details: small-molecule microarray binding, higher = more signal

Going from C[C@@]1([C@@H](NS(=O)(=O)c2cccc3cccnc23)c2ccc(-c3ccccc3)cc2)C[C@H]1C1CCCCC1 to CN1C(=O)C2C=CC(C(O)c3ccc(I)cc3)N(N(c3ccccc3)c3ccccc3)C2C1=O (stereo not given), the composite z-score falls from 0.809 to -0.0493.

Compared with O=C1O[C@H](c2ccccc2)[C@H](c2ccccc2)N2[C@H]1[C@@H](C(=O)N1CCN(c3ncccn3)CC1)[C@]1(C(=O)Nc3ccc(C#CC4(O)CCCCCC4)cc31)[C@H]2c1ccc(O)cc1, COCCOC(=O)N1C(=O)[C@@]2(c3cc(C#CCCO)ccc31)[C@H](C(=O)N1CCN(c3ncccn3)CC1)[C@H]1C(=O)O[C@H](c3ccccc3)[C@H](c3ccccc3)N1[C@@H]2c1ccc(OCCO)cc1 is higher in composite z-score: 1.28 for the first, 1.3 for the second.

Going from C=CCC(OC(C)=O)[C@@H]1[C@@H](N(Cc2ccc(-c3ccccc3)cc2)C(=O)Cc2ccc(OC)cc2)c2cc(OCCCO)ccc2N1C(=O)c1ccc2ccccc2c1 (stereo not given in full) to C=CCNC(=O)[C@H]1[C@@H]2C(=O)O[C@@H](c3ccccc3)[C@@H](c3ccccc3)N2[C@@H](c2ccc(OCCO)cc2)[C@]12C(=O)Nc1ccc(C#Cc3ccc(OC)cc3)cc12, the composite z-score rises from -0.659 to 1.22.

First: O=C(NC1CC1)[C@@H]1c2ccccc2C(=O)N(C2CCCCC2)[C@H]1c1ccc(CO)cc1
Second: O=C(NCC(F)(F)F)[C@@H]1c2ccccc2C(=O)N(Cc2cc(C(F)(F)F)cc(C(F)(F)F)c2)[C@H]1c1ccc(CO)cc1
The composite z-score of the first is higher: 1.29 for the first, 1.25 for the second.

Going from COC(=O)[C@@]1(Cc2ccccc2)[C@H]2c3cc(C(=O)N(C)C)n(Cc4nc5ccccc5[nH]4)c3C[C@H]2CN1C(=O)c1ccccc1 to COC(=O)[C@@]1(Cc2ccc(F)cc2)[C@H]2c3cc(C(=O)N(C)C)n(Cc4ccc(C(F)(F)F)nc4)c3C[C@H]2CN1C(=O)c1ccccc1, the composite z-score falls from 1.33 to 1.18.

Compared with C=CCOC(=O)[C@@H]1[C@H]2C(=O)O[C@H](c3ccccc3)[C@H](c3ccccc3)N2[C@H](c2ccc(OCCOC(=O)[C@@H]3C[C@@H]4C(=O)N[C@@H](CC(C)C)C(=O)N4[C@@H]3c3ccc(O)cc3)cc2)[C@@]12C(=O)Nc1ccc(I)cc12, C=CCNC(=O)[C@@H]1[C@H]2C(=O)O[C@H](c3ccccc3)[C@H](c3ccccc3)N2[C@H](c2ccc(OCCO)cc2)[C@@]12C(=O)Nc1ccc(C#CCNC(N)=O)cc12 is lower in composite z-score: 1.29 for the first, 0.184 for the second.

First: COCCOC(=O)N1C(=O)[C@@]2(c3cc(C#CCNC(N)=O)ccc31)[C@H](C(N)=O)[C@H]1C(=O)O[C@H](c3ccccc3)[C@H](c3ccccc3)N1[C@@H]2c1ccc(O)cc1
Second: COCCOC(=O)N1C(=O)[C@@]2(c3cc(C#CCNC(N)=O)ccc31)[C@H](c1ccccc1OCCO)N1[C@H](c3ccccc3)[C@H](c3ccccc3)OC(=O)[C@H]1[C@@H]2C(=O)N1CCCCCCC1
The composite z-score of the first is lower: 0.235 for the first, 1.1 for the second.

Going from Cc1ccc(S[C@]2(C(=O)NCc3ccccc3)CC(=O)N(Cc3ccccc3Cl)[C@@H]2c2ccc(CO)cc2)cc1 to C[C@]1(C(=O)O)c2ccccc2C(=O)N(Cc2cc(C(F)(F)F)cc(C(F)(F)F)c2)[C@H]1c1ccc(CO)cc1, the composite z-score falls from 0.79 to 0.0653.

Compared with COC(=O)C(CC#Cc1ccc2c(c1)[C@]1(C(=O)N2)[C@H](C(N)=O)[C@H]2C(=O)O[C@H](c3ccccc3)[C@H](c3ccccc3)N2[C@@H]1c1ccccc1OCCO)C(=O)OC, C=CCNC(=O)[C@@H]1[C@H]2C(=O)O[C@H](c3ccccc3)[C@H](c3ccccc3)N2[C@H](c2ccc(O)cc2)[C@@]12C(=O)Nc1ccc(C#CC3=CCCCC3)cc12 is lower in composite z-score: 1.4 for the first, 1.06 for the second.

Going from CCN1C(=O)C2CC(=O)C3C(CN(S(=O)(=O)c4ccc(C)cc4)C3c3ccc(C)cc3)C2C1=O (stereo not given) to CCOC(=O)C1=CCC(c2ccncc2)N(S(=O)(=O)c2ccc(C)cc2)C1 (stereo not given), the composite z-score rises from 1.18 to 1.21.

Going from C=C[C@H](OC)[C@@H](O)c1ccc(OC)c(O)c1 to C=C(C(=O)CC[C@@H](OC(=O)c1cccnc1)c1cccc(OCCO)c1)C(C)C, the composite z-score rises from -0.673 to -0.284.

Going from CCCCCN1CC=CC23O[C@@H]4/C=C\CCCOC(=O)C4[C@H]2C(=O)N(CCCCCO)[C@@H]3C1=O (stereo not given in full) to CCCCN1CC=CC23O[C@@H]4/C=C\CCC(C)OC(=O)C4[C@H]2C(=O)N(CCO)[C@@H]3C1=O (stereo not given in full), the composite z-score rises from -0.786 to 1.12.

Compared with CC(C)C[C@H]1NC(=O)CNC(=O)[C@@]23C(=O)N[C@@H](Cc4ccccc4)C2[C@H](C)[C@@]2(C)O[C@H]2C3/C=C/C/C=C\CNC1=O (stereo not given in full), COC(=O)[C@H](Cc1ccccc1)N1CC(C)(OC)O[C@@H](Cc2ccccc2)[C@H]1/C=C/C1CC1 (stereo not given in full) is lower in composite z-score: 0.598 for the first, 0.484 for the second.

Compared with CC(C)[Si](C#Cc1ccccc1)(O[C@H](c1ccccc1)c1cn(Cc2ccccc2)nn1)C(C)C, COc1cc(Cc2cc3c(c(CCc4ccccc4)n2)[Si](C(C)C)(C(C)C)O[C@H]3c2ccccc2)cc(OC)c1OC is lower in composite z-score: 1.28 for the first, -0.44 for the second.

Compared with O=C/C=C/c1ccc(-c2ccccc2)cc1, CCCCC(=C=CC[C@@H](O)c1ccccc1OCCO)C[C@@H](O)c1ccccn1 is higher in composite z-score: -0.836 for the first, 0.327 for the second.

Going from COc1cc(CO)cc(I)c1O[C@H]1C=C(C(=O)NCCO)C[C@@H](N(CCN2CCOCC2)C(=O)C2CCCO2)[C@@H]1O (stereo not given in full) to COC(=O)[C@@]1(Cc2ccc(F)cc2)[C@H]2c3cc(C(=O)N4CCCC4)n(Cc4ccc(C(F)(F)F)nc4)c3C[C@H]2CN1C(=O)c1ccccc1, the composite z-score rises from 0.201 to 0.92.

First: CC(C)C[C@@H]1NC(=O)[C@H]2C[C@@H](C(=O)O)[C@@H](c3cccc(OCCO)c3)N2C1=O
Second: Cc1cccc([C@H]2C[C@H]3C(Br)=C[C@@]2(CO)C(=O)[C@]32CO2)c1
The composite z-score of the first is higher: 1.48 for the first, 0.708 for the second.

CC(CO)N1C(=O)[C@@H]2[C@H]3C(=O)OCC=C[C@H]3OC23C=CCN(c2ccc4ccccc4c2)C(=O)[C@@H]13 (stereo not given in full) gave a composite z-score of 0.632.

From PubChem BioAssay
